Results filed as inconclusive are left out. Active and inactive are the calls of the source. Calls come from the whole dose curve; as a rule, active = well fitted curve in the direction sought with a large enough effect; inconclusive = small, poorly fitted or top-dose-only effect, or another doubt; inactive = no such curve, though single readings can be large; an effect the other way counts as inactive or inconclusive.
Key:
[1] = target: Glutathione peroxidase 1 (Homo sapiens) (UniProt P07203); experiment: Primary qHTS Assay for Inhibitors of Recombinant Selenoprotein Glutathione Peroxidase 1 (GPX1) (AID 1845191); note: nearly all actives have a fitted effect of over 65% in size; note: potency is the fitted concentration of half-maximal effect; for activity, negative = inhibition: % is set by controls: 0 for no effect and ±100 for the full control effect
Summary of the method: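 NADPH consumption tracked by fluorescence at 340/450 nm between t=0 and t=15 min, room temperature. Final mix: 10 nM GPX1, 100 nM glutathione reductase, 1 mM GSH, 0.5 mM NADPH, 0.5 mM cumene hydroperoxide, 0.01% BSA; 30 min compound–enzyme preincubation.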

[2] = target: Phospholipid hydroperoxide glutathione peroxidase GPX4 (Homo sapiens) (UniProt P36969); experiment: Primary qHTS Assay for Inhibitors of Recombinant Selenoprotein Glutathione Peroxidase 4 (GPX4) (AID 1845192); note: nearly all actives have a fitted effect of over 65% in size; note: potency is the fitted concentration of half-maximal effect; for activity change, negative = inhibition: series mostly up to about 50 µM; % is set by controls: 0 for no effect and ±100 for the full control effect
Summary of the method: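 NADPH consumption followed by fluorescence at 340/450 nm, t=0 and after 15 min at room temperature. Reaction started with cumene hydroperoxide (0.5 mM final) after 30 min compound–GPX4 preincubation; final 200 nM GPX4, 100 nM GR, 1 mM GSH, 0.5 mM NADPH.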

[3] = target: Luciferin 4-monooxygenase (Photinus pyralis) (UniProt P08659); experiment: Primary firefly luciferase (FLuc) qHTS assay for identification of artifact compounds. (AID 1845220); note: nearly all actives have a fitted effect of over 60% in size;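 for activity change, negative = inhibition: series mostly up to about 54 µM; plate controls were DMSO vehicle for no effect and no enzyme for full effect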
Summary of the method: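 Cell-free, 1536-well qHTS. Buffer pH 7.6 with 0.01% Tween-20 and 0.05% BSA; 10 uM D-luciferin, 10 uM ATP; 10 nM P. pyralis luciferase; luminescence after 5 min.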

[4] = Primary fluorescence-based thiol-reactive (MSTI) qHTS assay for identification of artifact compounds. (AID 1845221); note: nearly all actives have a fitted effect of over 65% in size; note: potency is the fitted concentration of half-maximal effect;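 for activity change, negative = thiol reactive: series mostly up to about 54 µM; thiol-reactive compounds lower the probe fluorescence signal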
Summary of the method: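 Thiol-reactive compounds detected by quenching of 4 uM MSTI fluorescence (525/598 nm) after 1 h room-temperature dark incubation in PBS pH 7.4, 2% DMSO. qHTS titration; percent inhibition Hill-fitted against Acetyl-MSTI/MSTI controls.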

[5] = system: Nanoluciferase (engineered Oplophorus gracilirostris luciferase); experiment: Primary Nanoluciferase (NLuc) qHTS assay for identification of artifact compounds. (AID 1845222);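 note: series mostly up to about 54 µM; 0% = DMSO and -100% = no enzyme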
Summary of the method: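 Compounds are pinned into diluted (1:55) conditioned medium of NLuc-expressing S16 cells and held 15 min at room temperature protected from light. Nano-Glo substrate follows, and luminescence is read 5 min later.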

[6] = target: Metallo-beta-lactamase type 2 (Klebsiella pneumoniae) (UniProt C7C422); experiment: qHTS to identify inhibitors of the New Delhi Metallo-beta-lactamase (NDM): assay validation screen against the NCATS LOPAC Collection (AID 1794843);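 note: nitrocefin turnover by NDM-1 measured as 485 nm absorbance at plateau; series mostly up to about 38 µM; % is set by controls: 0 for no effect and ±100 for the full control effect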
Summary of the method: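 NDM-1 at 2 nM final in 50 mM HEPES pH 7.0 with 1 uM ZnSO4 and 0.01% Tween20 was preincubated with library compounds in DMSO. Nitrocefin (50 uM stock) was then added, and absorbance at 485 nm was read at the kinetic plateau.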

Sequence of Phospholipid hydroperoxide glutathione peroxidase GPX4 (Homo sapiens) (P36969 whole entry, looked up): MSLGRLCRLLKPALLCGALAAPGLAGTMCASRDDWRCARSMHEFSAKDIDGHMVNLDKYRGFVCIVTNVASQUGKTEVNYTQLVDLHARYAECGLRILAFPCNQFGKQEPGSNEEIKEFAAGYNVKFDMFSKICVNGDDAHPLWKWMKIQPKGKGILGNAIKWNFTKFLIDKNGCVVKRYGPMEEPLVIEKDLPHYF
Sequence of Glutathione peroxidase 1 (Homo sapiens) (P07203 whole entry, looked up): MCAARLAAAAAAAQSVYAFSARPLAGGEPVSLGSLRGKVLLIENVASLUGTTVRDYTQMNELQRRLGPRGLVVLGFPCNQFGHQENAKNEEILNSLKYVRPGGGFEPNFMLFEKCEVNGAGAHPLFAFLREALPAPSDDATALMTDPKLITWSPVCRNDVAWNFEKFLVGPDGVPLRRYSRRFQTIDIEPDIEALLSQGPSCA
Sequence of Metallo-beta-lactamase type 2 (Klebsiella pneumoniae) (C7C422 whole entry, looked up): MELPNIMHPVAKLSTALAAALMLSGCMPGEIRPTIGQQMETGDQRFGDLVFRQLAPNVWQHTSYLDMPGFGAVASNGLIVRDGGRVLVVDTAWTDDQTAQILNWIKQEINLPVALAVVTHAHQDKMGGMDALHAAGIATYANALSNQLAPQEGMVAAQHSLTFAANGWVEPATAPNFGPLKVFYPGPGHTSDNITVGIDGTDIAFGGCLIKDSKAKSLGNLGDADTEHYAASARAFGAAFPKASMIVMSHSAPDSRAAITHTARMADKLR

CC1(C)CCC2(C(=O)OC3OC(COC4OC(CO)C(O)C(O)C4O)C(O)C(O)C3O)CCC3(C)C(=CCC4C5(C)CCC(O)C(C)(C(=O)O)C5CCC43C)C2C1O (stereo not given)
inactive: Potency [1] | Potency [2] | activity change, negative = inhibition [3] 2.78% [at 11.6 µM] | activity change, negative = thiol reactive [4] 16.4% [at 11.5 µM] | activity, negative = inhibition [5] 2.66% [at 11.6 µM]

CC1(C)S[C@@H]2[C@H](NC(=O)C(C(=O)O)c3ccsc3)C(=O)N2[C@H]1C(=O)O (stereo not given in full)
inactive: Potency [1] | Potency [2]

CC/C=C/CC1=C(CCCCCCCC(=O)O)CCC1=O
inactive: Potency [1] | Potency [2] | Potency [3] | Potency [4]

CCC(C)/C=C(C)/C=C/C1=CC2=C(Cl)C(=O)C(C)(OC(C)=O)C(=O)C2=CN1C1CCCCN(C(CCC(N)=O)C(=O)O)C1=O (stereo not given)
inactive: Potency [1] | Potency [2] | Potency [3] | Potency [5]
active: Potency [4] 0.446 µM

O=C(c1ccc(F)cc1)C1CCN(CCn2c(=O)nc3n(c2=O)CCCC3)CC1
inactive: Potency [1] | Potency [2] | Potency [3] | Potency [4] | Potency [5]

CC(=O)O[C@@H]1[C@H]2[C@@H](OC(=O)c3ccccc3)[C@@H](C)C[C@]2(O)[C@H](OC(C)=O)[C@@]2(C)[C@@H]3CC(C)(C)C(=O)[C@]3(OC(C)=O)C[C@@]12C
inactive: Potency [1] | Potency [2] | Potency [3] | Potency [4] | Potency [5]

CC(=O)OCC(=O)[C@@]1(O)CC[C@H]2[C@@H]3C[C@H](C)C4=CC(=O)C=C[C@]4(C)[C@H]3[C@@H](O)C[C@@]21C
inactive: Potency [1] | Potency [2]

CC(=O)Oc1cc(C)c(OC(C)=O)c2ccccc12
inactive: Potency [1] | Potency [2]

Cc1cc(/C=C/c2ccc3cc(N(C)C)ccc3[n+]2C)c(C)n1-c1ccccc1
inactive: Potency [1]
active: Potency [2] 14.1 µM

COC1CC(OC2CCC3(C)C(=CCC4C3CCC3(C)C(C(C)O)CCC43O)C2)OC(C)C1OC1OC(C)C(OC2OC(COC3OC(COC4OC(CO)C(O)C(O)C4O)C(O)C(O)C3O)C(O)C(O)C2O)C(OC)C1O (stereo not given)
inactive: Potency [1] | Potency [2] | outcome [3] inactive [at 11.6 µM] | activity change, negative = thiol reactive [4] 54% [at 11.5 µM] | activity, negative = inhibition [5] 4.38% [at 11.6 µM]

CO/N=C(\C(=O)N[C@@H]1C(=O)N2C(C(=O)O)=C(CSc3cnns3)CS[C@H]12)c1csc(N)n1
active: Potency [1] 20.2 µM | Potency [2] 15.8 µM

CN1Cc2c(N)cccc2C(c2ccccc2)C1 (stereo not given)
inactive: outcome [6] | Potency [1] | Potency [2]

CCN[C@@H]1C[C@H](N)[C@@H](O[C@H]2OC(CN)=CC[C@H]2N)[C@H](O)[C@H]1O[C@H]1OC[C@](C)(O)[C@H](NC)[C@H]1O
inactive: Potency [1] | Potency [2] | Potency [3] | Potency [4]

O=C(O)c1cc(O)c2cccc(O)c2c1O[C@@H]1O[C@H](CO)[C@@H](O)[C@H](O)[C@H]1O
active: Potency [4] 2.07 µM
inactive: Potency [1] | Potency [2] | Potency [3]

CO[C@H]1C=C2C(CC[C@H](O[C@@H]3O[C@H](CO)[C@@H](O)[C@@H](O)[C@H]3O)C2(C)C)[C@]2(C)CC[C@]3(C)C([C@H](C)C(O)C(C=C(C)C)O[C@@H]4O[C@H](CO)[C@@H](O)[C@@H](O)[C@H]4O)CC[C@@]3(C)C12 (stereo not given in full)
inactive: Potency [1] | Potency [2] | activity change, negative = inhibition [3] 1.78% [at 11.6 µM] | activity change, negative = thiol reactive [4] 133% [at 11.5 µM] | activity, negative = inhibition [5] 4.54% [at 11.6 µM]

C/C(=C\CCC(C(=O)O)C1CCC2(C)C3=C(CCC12C)C1(C)CCC(=O)C(C)(C)C1CC3)C(=O)O (stereo not given)
inactive: Potency [1] | Potency [2] | Potency [3] | Potency [4] | Potency [5]

C[C@@H]1O[C@@H](O[C@H]2[C@H](O)[C@@H](C(=O)O)O[C@@H](O[C@H]3CC[C@@]4(C)C(CC[C@]5(C)C4CC=C4C6CC(C)(C)CC[C@]6(C(=O)O)CC[C@]45C)C3(C)C)[C@@H]2O[C@@H]2O[C@H](CO)[C@@H](O)[C@H](O)[C@H]2O)[C@H](O)[C@H](O)[C@H]1O (stereo not given in full)
inactive: Potency [1] | Potency [2] | outcome [3] inactive [at 11.6 µM] | activity change, negative = thiol reactive [4] 296% [at 11.5 µM] | activity, negative = inhibition [5] -0.245% [at 11.6 µM]

CC(CCC1C(C(=O)O)=CC(=O)CC1(C)C)O[C@@H]1O[C@H](CO)[C@@H](O)[C@H](O)[C@H]1O (stereo not given in full)
active: Potency [4] 5.85 µM
inactive: Potency [1] | Potency [2] | Potency [3] | Potency [5]

CC(=O)OC[C@]12[C@H](OC(C)=O)C(=O)[C@@H]3[C@@H](OC(C)=O)[C@@]14O[C@@]3(C)COC(=O)c1cccnc1[C@@H](C)[C@H](C)C(=O)O[C@@H]([C@H](OC(C)=O)[C@@H]2OC(C)=O)[C@]4(C)O
inactive: Potency [1] | Potency [2] | Potency [3] | Potency [4] | Potency [5]

From PubChem BioAssay (NCATS)
